Test results reported in PubChem BioAssay (NCI).
The panel holds about 83,000 compounds, 20% with a hit somewhere; the sample as a whole holds those more often.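 Activity criterion: percent growth below 10, measured after cells in 96-well plates were exposed to a single compound concentration for 48 hours.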 Activity calls are given as the source filed them.

Key:
Experiment in all cases: NCI-60 one-dose screen, 48 h (100 = growth as untreated, 0 = no growth, -100 = all killed)
Settings in all cases: 10 µM unless noted
[1] = tested on: HCT-15 colon
[2] = tested on: HT29 colon
[3] = tested on: SNB-75 CNS
[4] = tested on: SNB-19 CNS
[5] = tested on: U251 CNS
[6] = tested on: PC-3 prostate
[7] = tested on: SK-MEL-5 melanoma
[8] = tested on: UACC-62 melanoma
[9] = tested on: SK-MEL-28 melanoma
[10] = tested on: SK-MEL-2 melanoma
[11] = tested on: EKVX NSCLC
[12] = tested on: UO-31 renal
[13] = tested on: TK-10 renal
[14] = tested on: ACHN renal
[15] = tested on: CAKI-1 renal
[16] = tested on: A498 renal
[17] = tested on: CCRF-CEM leukemia
[18] = tested on: MOLT-4 leukemia
[19] = tested on: SN12C renal
[20] = tested on: LOX IMVI melanoma

Measured: growth

CCSc1sc(-c2ccc(C)cc2)nc1[P+](c1ccccc1)(c1ccccc1)c1ccccc1
active: [1] 1.86% | [2] 2.52% | [3] -8.6% | [4] 8.14% | [5] 9.48% | [6] -11.5% | [7] -98.7% | [8] -42.5% | [10] -56.9% | [11] 6.99% | [12] -33% | [13] -6.69% | [14] -44.8% | [15] -9.03% | [16] -46.1% | [17] 8.77% | [18] -48.8%
inactive: [9] 15.2%

CCN1CCN(C(=O)[C@@]2(C)CC[C@]3(C)CC[C@]4(C)C(=CC(=O)[C@@H]5[C@@]6(C)CC[C@H](OC7C[C@@H](O)[C@@H](O)C(C)O7)C(C)(C)[C@@H]6CC[C@]54C)[C@@H]3C2)CC1 (stereo partly drawn)
inactive: [1] 34.2% | [3] 86.7% | [4] 39% | [5] 10.3% | [6] 42.1% | [10] 105% | [11] 80.4% | [13] 136% | [14] 79.5% | [15] 89.4% | [16] 95.5%
active: [2] 1.72% | [7] -5.54% | [8] -69.3% | [9] -7.89% | [12] -80.8% | [17] 0.503% | [18] 0.754%

COc1cc(-c2nc(-c3ccccc3)c(-c3ccccc3)[nH]2)cc(OC)c1O
active: [2] 0.965% | [5] 5.45% | [6] -58.6% | [7] -8.78% | [8] -60.6% | [9] -4.06% | [10] -39.7% | [19] 2.29% | [13] 0.953% | [17] -0.116% | [18] 4.88%
inactive: [1] 11.1% | [3] 29.7% | [4] 20.1% | [14] 15.2% | [16] 82.8%

COc1cc(-c2cc(-c3nc4cc(Cl)c(Cl)cc4[nH]3)[nH]n2)cc(OC)c1OC
active: [6] 5.57%
inactive: [1] 52% | [2] 72.6% | [3] 70.4% | [4] 78.1% | [5] 75.7% | [7] 19.6% | [8] 24.1% | [9] 47.6% | [10] 86.5% | [19] 69.7% | [12] 43.2% | [13] 107% | [14] 46.8% | [15] 84.6% | [16] 67.4%

CC(C)(C)CC(C)(C)c1ccc(OCCOCC[N+](C)(C)CC(=O)[O-])cc1
inactive: [1] 105% | [2] 103% | [3] 99.2% | [4] 111% | [5] 98.4% | [6] 104% | [7] 106% | [8] 104% | [9] 114% | [10] 117% | [19] 103% | [12] 98.5% | [13] 109% | [14] 111% | [16] 104% | [18] 94.2%

c1ccc2c(-c3nc(-c4c[nH]c5ncccc45)cs3)c[nH]c2c1
inactive: [1] 84.9% | [2] 79.2% | [3] 88.4% | [4] 97.8% | [5] 104% | [6] 84.2% | [7] 106% | [8] 96.9% | [9] 112% | [10] 102% | [11] 80.5% | [13] 120% | [14] 97.3% | [15] 98.7% | [16] 91.8% | [17] 75.4% | [18] 85.6%

COc1cccc(NC(=O)c2sc3nc4c(cc3c2N)C(=O)CCC4)c1
inactive: [1] 15.7% | [4] 41.6% | [5] 14.3% | [6] 10.5% | [8] 34.5% | [9] 62.9% | [10] 25.3% | [19] 35.3% | [12] 52.3% | [13] 84.2% | [14] 42.5% | [15] 55.2%
active: [2] 4.77% | [3] -0.688% | [7] 3.83% | [16] -3.03%

COc1ccc(-c2cc(/C=C/C(=O)c3ccc(N)cc3)[nH]n2)cc1
inactive: [1] 17% | [2] 10.4% | [4] 27.6% | [5] 14.4% | [6] 26.4% | [7] 23.9% | [8] 24.7% | [9] 34.6% | [10] 22.4% | [12] 39.6% | [13] 41.8% | [14] 26.9% | [15] 38.7%
active: [3] -0.764% | [16] -16.8%

O=C1NC(=Nc2ccc(S(=O)(=O)Nc3nccs3)cc2)S/C1=C\c1coc2ccccc2c1=O
inactive: [1] 104% | [2] 97.6% | [3] 55.9% | [4] 98.5% | [5] 102% | [6] 95% | [7] 103% | [8] 99.5% | [9] 111% | [10] 133% | [19] 95.3% | [12] 82.6% | [13] 133% | [14] 98.6% | [15] 103% | [16] 101%

CCCC(=O)N1CCCCC1CC (stereo not drawn)
inactive: [1] 99.4% | [2] 106% | [3] 92% | [4] 112% | [5] 91.8% | [6] 92.5% | [7] 117% | [8] 111% | [9] 112% | [10] 109% | [19] 105% | [12] 108% | [13] 113% | [14] 97.1% | [16] 90.8% | [17] 95.3% | [18] 113%

COc1ccc(-c2cc(/C=C/C(=O)c3ccc(OC)c(OC)c3)[nH]n2)cc1
inactive: [1] 12.5% | [4] 27% | [7] 51.3% | [8] 37.3% | [9] 53.9% | [10] 69.2% | [19] 17.6% | [12] 36.4% | [13] 31.4% | [14] 29.8% | [15] 62.8%
active: [2] 1.11% | [3] 9.56% | [5] 4.42% | [6] 4.36% | [16] -4.05%

Nc1c(C(=O)Nc2cccc(Br)c2)sc2nc3c(cc12)C(=O)CCC3
inactive: [1] 33% | [4] 32.7% | [5] 37.7% | [6] 14.3% | [7] 20.5% | [8] 35.3% | [9] 48.3% | [10] 30.8% | [19] 45.2% | [12] 56.9% | [13] 69% | [14] 58.8% | [15] 64%
active: [2] 8.17% | [3] -4.52% | [16] -3.99%

CC1(C)NC2=C(C(Nc3cccnc3)N1)C(c1ccc([N+](=O)[O-])cc1)C(C(=O)c1ccc(N=[N+]=[N-])cc1)O2 (stereo not drawn)
inactive: [1] 104% | [2] 113% | [3] 96.2% | [4] 98.7% | [5] 101% | [6] 98.9% | [7] 102% | [8] 97.1% | [9] 103% | [10] 107% | [11] 99.8% | [12] 88.3% | [13] 97.1% | [14] 102% | [15] 102% | [16] 108% | [17] 98.8% | [18] 102%

COc1cc(-c2cc(-c3nc4ccccc4[nH]3)[nH]n2)cc(OC)c1OC
active: [6] 5.47% | [7] -44.4%
inactive: [1] 48.8% | [2] 69.3% | [3] 51.9% | [4] 86.9% | [5] 55.8% | [8] 34.5% | [9] 61.8% | [10] 47.4% | [19] 65.8% | [12] 39.8% | [13] 70.3% | [14] 39.3% | [15] 38.8% | [16] 17.2%

Cn1cc(-c2nc(-c3cn(C)c4ncccc34)cs2)c2ccccc21
active: [2] 9.24%
inactive: [1] 20.4% | [3] 20.9% | [4] 51.4% | [5] 31.8% | [6] 53.6% | [7] 21.9% | [8] 33.2% | [9] 46.5% | [10] 28.6% | [11] 62.6% | [12] 62.4% | [13] 50.5% | [14] 49.6% | [15] 28.3% | [16] 45.4% | [17] 47.1% | [18] 31.7%

CN(C)CCCC1(c2ccc(F)cc2)OCc2cc(-c3ccc(C(F)(F)F)nc3)ccc21 (stereo not drawn)
inactive: [1] 78.4% | [2] 64.8% | [3] 41.7% | [4] 76.7% | [5] 57.1% | [6] 68.7% | [7] 75.3% | [8] 86.1% | [9] 81% | [10] 94.2% | [11] 76.1% | [12] 55.5% | [13] 82.4% | [14] 83.1% | [15] 55.4% | [16] 89.8% | [17] 69.1% | [18] 53.6%

O=Cc1nc2ccccc2[nH]1
inactive: [1] 108% | [2] 91% | [3] 80% | [4] 101% | [5] 92.2% | [6] 78.7% | [7] 102% | [20] 91.2% | [9] 116% | [10] 101% | [11] 94.5% | [19] 101% | [12] 75.9% | [13] 97% | [14] 106% | [15] 93.2% | [16] 105% | [17] 99.8% | [18] 95.4%

COc1ccc(/C=C2\N=C(c3ccccc3)N(c3cc(OC)c(OC)cc3C(=O)N3N=C(C)CC3=O)C2=O)cc1
inactive: [1] 90% | [2] 99.7% | [3] 87.6% | [4] 99.5% | [5] 102% | [6] 89.4% | [7] 77.3% | [8] 65.5% | [9] 95.2% | [10] 91.1% | [19] 93.7% | [12] 68.9% | [13] 113% | [14] 93.2% | [15] 92.3% | [16] 50.8% | [18] 57.9%
